# Calls of active or inactive are those of the source.
# Key:
# [1] = small molecules captured by biotinylated probe aFSTL3 – biochemical, small-molecule microarray, fluorescence 635/667, stem cell growth factor project, primary screen (AID 1064); details: higher = more signal;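 note: measures binding of the biotinylated anti-FSTL3 antibody to printed compounds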
# [2] = binders from COS7 lysate, DM2A8 probe, primary screen, torsin A project, cell lysate, small-molecule microarray, fluorescence 635/667 (AID 1065); details: higher = more signal, COS7 lysate expressing mutant human TOR1A
# [3] = small molecules captured by biotinylated probe aFGF2 – biochemical, small-molecule microarray, fluorescence 635/667, stem cell growth factor project, primary screen (AID 1067); details: higher = more signal;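 note: measures binding of biotinylated aFGF2 protein to printed compounds on slides; z-score merges feature fluorescence and signal-to-noise across triplicate slides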
# [4] = small molecules captured by biotinylated probe aFGF10 – biochemical, small-molecule microarray, fluorescence 635/667, stem cell growth factor project, primary screen (AID 1071); details: higher = more signal;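 note: score merges 667 nm spot intensity and signal to noise from triplicate slides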
# [5] = biological target: Neurogenic locus notch homolog protein 2 (Homo sapiens) (UniProt Q04721); experiment: small molecules binding Notch2 protein – biochemical, small-molecule microarray, 635 nm fluorescence, stem cell growth factors, primary screen (AID 1073); details: higher = more signal
# [6] = biological target: Pro-neuregulin-1, membrane-bound isoform (Homo sapiens) (UniProt Q02297); experiment: small molecules binding neuregulin-1 protein – biochemical, small-molecule microarray, fluorescence 635/667, psychiatric disease protein project, primary screen (AID 1075); details: NRG1 binding, 635 nm fluorescence, higher = more signal;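 note: score combines 667 nm spot fluorescence with signal to noise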
# [7] = tested on: Neuregulin-1 EGF-like domain; experiment: small molecules binding NRG1 EGF domain – biochemical, small-molecule microarray, 635 nm fluorescence, primary screen (AID 1081); details: higher = more signal;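 note: binding of the protein to compounds printed on small-molecule microarray slides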
# [8] = FRG1 expression reporter modulators in myotubes – cell-based, C2C12 myotubes, firefly/Renilla luciferase, luminescence, FRG1 inhibition for FSHD, primary screen (AID 1084); details: FRG1 promoter luciferase, higher = more signal, called active from +8 up or from −8 down
# [9] = small molecules captured by biotinylated probe aFST – biochemical, small-molecule microarray, fluorescence 635/667, stem cell growth factor project, primary screen (AID 1086); details: higher = more signal;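 note: score merges 667 nm fluorescence with signal-to-noise of each printed compound spot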
# [10] = binders of probe aHhip on microarray, primary screen, stem cell growth factor project, biochemical, small-molecule microarray, fluorescence 635/667 (AID 1087); details: higher = more signal;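 note: score merges spot fluorescence at 667nm with spot signal to noise ratio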
# Neurogenic locus notch homolog protein 2 (Homo sapiens), sequence (Q04721 whole entry, looked up, canonical isoform): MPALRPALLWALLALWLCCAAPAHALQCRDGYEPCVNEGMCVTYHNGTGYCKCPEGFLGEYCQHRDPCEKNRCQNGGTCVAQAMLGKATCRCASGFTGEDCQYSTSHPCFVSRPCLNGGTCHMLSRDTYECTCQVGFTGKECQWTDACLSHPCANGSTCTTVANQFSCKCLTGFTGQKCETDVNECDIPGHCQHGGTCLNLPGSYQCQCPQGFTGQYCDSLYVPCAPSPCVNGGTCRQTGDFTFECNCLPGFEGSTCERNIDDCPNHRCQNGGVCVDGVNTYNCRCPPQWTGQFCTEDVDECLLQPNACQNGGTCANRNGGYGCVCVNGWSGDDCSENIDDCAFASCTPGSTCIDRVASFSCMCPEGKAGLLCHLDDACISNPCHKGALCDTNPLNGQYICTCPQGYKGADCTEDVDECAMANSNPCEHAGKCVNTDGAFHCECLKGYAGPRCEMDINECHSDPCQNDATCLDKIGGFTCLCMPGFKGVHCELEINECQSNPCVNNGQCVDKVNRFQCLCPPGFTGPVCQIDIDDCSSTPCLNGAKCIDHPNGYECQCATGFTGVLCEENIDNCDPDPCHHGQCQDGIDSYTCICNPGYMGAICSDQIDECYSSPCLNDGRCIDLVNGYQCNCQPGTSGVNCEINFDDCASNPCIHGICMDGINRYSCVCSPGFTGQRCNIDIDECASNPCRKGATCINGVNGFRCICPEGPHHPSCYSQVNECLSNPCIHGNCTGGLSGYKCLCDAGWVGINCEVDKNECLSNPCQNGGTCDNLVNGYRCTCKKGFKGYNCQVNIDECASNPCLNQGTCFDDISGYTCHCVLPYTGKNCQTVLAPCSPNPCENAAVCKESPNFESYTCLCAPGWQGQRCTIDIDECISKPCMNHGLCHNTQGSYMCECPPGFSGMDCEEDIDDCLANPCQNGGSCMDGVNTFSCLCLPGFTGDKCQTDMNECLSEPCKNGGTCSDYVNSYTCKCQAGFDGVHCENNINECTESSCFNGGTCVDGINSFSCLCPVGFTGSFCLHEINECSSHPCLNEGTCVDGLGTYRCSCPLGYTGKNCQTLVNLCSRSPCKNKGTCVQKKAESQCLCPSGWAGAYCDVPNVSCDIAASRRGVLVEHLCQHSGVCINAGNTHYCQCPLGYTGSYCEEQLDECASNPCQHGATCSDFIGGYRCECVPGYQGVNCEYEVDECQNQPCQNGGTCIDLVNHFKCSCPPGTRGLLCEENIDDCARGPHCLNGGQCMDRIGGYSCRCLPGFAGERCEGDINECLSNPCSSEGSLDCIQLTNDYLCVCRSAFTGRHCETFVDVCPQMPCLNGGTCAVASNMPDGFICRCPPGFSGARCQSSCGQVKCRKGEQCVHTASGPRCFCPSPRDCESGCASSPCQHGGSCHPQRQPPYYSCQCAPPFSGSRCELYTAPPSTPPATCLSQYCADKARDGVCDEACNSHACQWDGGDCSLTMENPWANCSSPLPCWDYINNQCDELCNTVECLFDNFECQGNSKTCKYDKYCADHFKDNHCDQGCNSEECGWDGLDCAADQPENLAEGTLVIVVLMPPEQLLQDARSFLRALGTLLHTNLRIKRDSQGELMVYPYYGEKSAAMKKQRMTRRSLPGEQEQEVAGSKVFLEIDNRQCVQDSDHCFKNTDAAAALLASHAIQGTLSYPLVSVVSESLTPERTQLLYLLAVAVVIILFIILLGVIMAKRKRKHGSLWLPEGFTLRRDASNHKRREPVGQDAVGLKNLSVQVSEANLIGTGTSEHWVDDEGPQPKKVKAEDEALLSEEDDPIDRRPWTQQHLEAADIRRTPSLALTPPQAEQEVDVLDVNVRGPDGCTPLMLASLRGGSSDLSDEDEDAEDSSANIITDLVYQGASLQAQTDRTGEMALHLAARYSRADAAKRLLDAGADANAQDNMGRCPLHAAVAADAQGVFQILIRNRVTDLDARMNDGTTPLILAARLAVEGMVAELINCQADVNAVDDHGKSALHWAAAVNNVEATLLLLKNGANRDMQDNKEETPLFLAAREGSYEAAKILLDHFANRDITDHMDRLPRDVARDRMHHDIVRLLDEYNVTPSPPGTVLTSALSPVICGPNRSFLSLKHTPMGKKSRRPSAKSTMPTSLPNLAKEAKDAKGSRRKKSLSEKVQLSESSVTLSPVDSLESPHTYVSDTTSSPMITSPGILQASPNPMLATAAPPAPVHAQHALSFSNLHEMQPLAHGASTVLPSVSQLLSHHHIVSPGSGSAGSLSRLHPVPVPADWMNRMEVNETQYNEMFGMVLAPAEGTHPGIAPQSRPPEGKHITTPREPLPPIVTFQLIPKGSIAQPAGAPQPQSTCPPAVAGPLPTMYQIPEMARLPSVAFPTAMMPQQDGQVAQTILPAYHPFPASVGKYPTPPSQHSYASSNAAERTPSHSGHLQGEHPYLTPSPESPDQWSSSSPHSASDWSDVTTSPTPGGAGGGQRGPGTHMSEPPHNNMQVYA
# Pro-neuregulin-1, membrane-bound isoform (Homo sapiens), sequence (Q02297 whole entry, looked up, the tested form may be a part, canonical isoform): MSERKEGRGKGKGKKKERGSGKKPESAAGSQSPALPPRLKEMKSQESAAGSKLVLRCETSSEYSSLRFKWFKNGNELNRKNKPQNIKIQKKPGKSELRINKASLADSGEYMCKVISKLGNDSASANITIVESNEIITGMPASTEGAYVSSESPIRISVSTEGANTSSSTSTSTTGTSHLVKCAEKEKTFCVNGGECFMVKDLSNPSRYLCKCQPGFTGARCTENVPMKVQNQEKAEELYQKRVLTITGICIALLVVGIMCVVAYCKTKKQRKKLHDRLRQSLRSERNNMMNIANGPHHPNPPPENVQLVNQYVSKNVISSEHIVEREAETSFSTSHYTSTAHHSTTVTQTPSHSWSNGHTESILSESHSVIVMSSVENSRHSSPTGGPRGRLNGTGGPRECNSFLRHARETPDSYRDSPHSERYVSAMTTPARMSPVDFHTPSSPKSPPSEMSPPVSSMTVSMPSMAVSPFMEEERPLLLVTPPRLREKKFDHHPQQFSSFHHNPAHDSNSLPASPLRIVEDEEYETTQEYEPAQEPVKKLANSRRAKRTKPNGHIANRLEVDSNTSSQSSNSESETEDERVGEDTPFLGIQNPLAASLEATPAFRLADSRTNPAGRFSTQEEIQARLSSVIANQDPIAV
Structure (SMILES),composite z-score [1],composite z-score [2],composite z-score [3],composite z-score [4],composite z-score [5],composite z-score [6],composite z-score [7],z-score [8],composite z-score [9],composite z-score [10]
[N-]=[N+]=Nc1ccccc1[C@@H]1OC(c2ccc(OCCCO)cc2)=N[C@]1(CCS(=O)(=O)c1ccccc1)C(N)=O,0.109,-0.0445,0.29,0.829,1.58,1.63,1.23,1.14 (inactive),2.08,-0.213
COCCOC(=O)N1C(=O)[C@@]2(c3cc(C#CCC(C(=O)OC)C(=O)OC)ccc31)[C@H](C(=O)N1CCN(c3ncccn3)CC1)[C@H]1C(=O)O[C@H](c3ccccc3)[C@H](c3ccccc3)N1[C@@H]2c1ccccc1OCCO,-0.486,0.51,0.0247,0.86,1.32,0.841,1.27,0.131 (inactive),0.495,-0.0346
COc1cc2c(cc1OC)CN(C(=O)[C@@H]1[C@H]3C(=O)O[C@H](c4ccccc4)[C@H](c4ccccc4)N3[C@H](c3ccccc3OCCO)[C@@]13C(=O)Nc1ccc(C#CCCO)cc13)CC2,0.718,0.531,-0.152,0.671,0.626,0.86,1.23,0.876 (inactive),1.25,0.0458
C=C(CCCC)/C(=C/C[C@H](OC(=O)c1ccncc1)c1ccccc1OCCO)c1cnc2ccccc2c1,-0.345,1.04,-0.0544,0.706,0.965,0.424,1.05,-0.756 (inactive),0.228,0.126
O=C(c1ccccc1)N1Cc2ccccc2C[C@@]2(COC(c3ccc(OCCCO)cc3)=N2)C1=O,-0.0932,0.711,0.0292,0.591,1.03,0.0612,1.25,-0.187 (inactive),0.146,-0.0296
O=C1N[C@@H](Cc2ccccc2)C(=O)N2[C@@H]1C[C@@H](C(=O)O)[C@H]2c1cccc(OCCO)c1,0.0693,0.571,0.0127,0.801,0.399,1.54,1.38,9.18 (active),0.166,-0.0237
C=CCNC(=O)[C@H]1[C@@H]2C(=O)O[C@@H](c3ccccc3)[C@@H](c3ccccc3)N2[C@@H](c2ccccc2OCCO)[C@]12C(=O)Nc1ccc(C#CCC(C(=O)OC)C(=O)OC)cc12,0.0775,0.44,0.0468,0.423,1.53,1.46,1.34,-0.616 (inactive),1.08,0.409
CC(C)N1C(=O)[C@@]2(Cc3ccccc31)c1ccccc1C(=O)N(Cc1ccccc1Cl)[C@H]2c1ccc(CO)cc1,-0.0423,-0.149,-0.177,-0.272,-0.791,-0.371,0.0118,-0.426 (inactive),-0.377,-0.319
CCCC[C@@H]1C[C@H]1[C@@H](NC(=O)c1ccco1)c1ccc(-c2ccccc2)cc1,-0.207,-0.194,-0.176,0.203,0.571,-0.343,1.02,1.85 (inactive),0.425,0.0922
CCOC(=O)C[C@H]1[C@H](OC(=O)c2ccc(-c3ccccc3)cc2)[C@@H](NC(=O)Cc2ccc(OC)cc2)c2cc(OCCCO)ccc2N1C(=O)c1ccccc1,-0.0117,-0.354,-0.0316,0.23,0.255,0.176,0.3,-0.831 (inactive),0.376,-0.0391
NC(=O)N1C(=O)C2C(C1=O)C1C=C(c3ccc(CO)cc3)C2C(c2cccs2)N1Cc1cccc(OC(F)(F)F)c1 (stereo not given),0.677,0.639,-0.0085,0.326,-0.596,1.3,0.106,-0.723 (inactive),0.322,-0.0645
NC(=O)NCC#Cc1ccc2c(c1)[C@]1(C(=O)N2)[C@H](c2ccccc2OCCO)N2[C@H](c3ccccc3)[C@H](c3ccccc3)OC(=O)[C@H]2[C@@H]1C(=O)Nc1nc2ccccc2s1,-0.108,-0.354,-0.016,0.268,0.295,0.756,0.176,0.169 (inactive),0.617,-0.0296
CC(C)C(=C=CC[C@@H](O)c1ccc(OCCO)cc1)C[C@@H](O)c1ccccn1,-0.149,0.651,0.0297,1.19,0.344,-0.272,0.826,0.463 (inactive),-0.0267,-0.166
CCOC(=O)C[C@H]1[C@H](OC(=O)c2ccc(C(=O)c3ccccc3)cc2)[C@@H](NC(=O)c2ccccc2)c2cc(OCCCO)ccc2N1C(=O)Cc1ccc(OC)cc1,0.0814,0.128,-0.0502,0.153,0.12,-0.126,0.532,-1.09 (inactive),0.0512,-0.0237

# From PubChem BioAssay
